Screens as filed in PubChem.
Sampled rows, rich in hits. Any-hit rate of the full collection: about 4.5%.
hcDAF-12 act – H. contortus DAF-12 activation, primary screen; activation, % at 6.8 µM; HEK293 hcDAF-12 lit1-tk-luc reporter, luminescence; 0% DMSO, 100% Δ7-dafachronic acid; AID 652067; 370,000 compounds, 1.4% hits;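 active = activation above the mean of all tested compounds plus 3 SD, cut at about 5.5% in these data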;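 also: 100% = response to 3 µM Δ7-dafachronic acid high control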
DAX1 inh-1 – DAX1 (NR0B1) inhibition, primary screen | HEK293T StAR-luciferase reporter, SF-1/DAX-1 repression relief | inhibition, % at 6.8 µM | 370,000 compounds, 1.1% hits | AID 652010;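 active = inhibition above the mean over all tested compounds plus 3 SD, cut at about 3.6% in these data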;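 also: 0% = DAX-1 cells with DMSO and 100% = cells lacking DAX-1 with DMSO; higher inhibition means more luminescence from relief of DAX-1 repression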
ssDAF12 agonist – activates DAF-12 receptor from parasite S. stercoralis; 370,000 compounds, 1% hits; activation, % at 6.8 µM; HEK293 ssDAF-12/GRIP1 lit1-tk-luc reporter, luminescence; % of 3 µM dafachronic acid response;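 active = activation above the mean over all tested compounds plus 3 SD, cut at about 0.9% in these data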;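 also: 0% = DMSO-only wells and 100% = 3 µM delta7-dafachronic acid wells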
GAA850 FXN act – frataxin GAA850 promoter activation. HEK293 lucGAA850 FXN promoter luciferase reporter, 24 h; percent of 10 µM SAHA response. activation, % at 6 µM. 360,000 compounds, 0.56% hits. AID 540364;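 active = activation above the average of all compounds screened plus 3 SD, cutoff fixed separately per campaign, cut at about 7.5% in these data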;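 also: 0% = DMSO wells and 100% = 10 µM SAHA wells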
hgDAF12 agonist – hgDAF-12 agonism, primary luciferase screen; AID 687014; 370,000 compounds, 1.8% hits; HEK293 GAL4-hgDAF12 UAS-luciferase reporter, agonist luminescence; normalized to butyrate control; activation, % at 6.8 µM;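 active = activation above a cutoff set at the mean of all screened compounds plus 3 SD, cut at about 10% in these data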;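 also: 0% = DMSO wells and 100% = sodium butyrate wells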
DAX1 inh-2 – inhibits human nuclear receptor DAX1; AID 504766; HEK293 Gal4-DAX1 luciferase reporter, luminescence; 340,000 compounds, 0.99% hits; inhibition, % at 6.75 µM; P51843;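 active = inhibition above the mean over all tested compounds plus 3 SD, cut at about 4.2% in these data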;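 also: 0% = DAX1-transfected cells with DMSO and 100% = empty-vector control cells with DMSO; inhibition shows as a rise in luminescence from relieved DAX1 repression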
Target sequence (P51843 207-470 limits assumed): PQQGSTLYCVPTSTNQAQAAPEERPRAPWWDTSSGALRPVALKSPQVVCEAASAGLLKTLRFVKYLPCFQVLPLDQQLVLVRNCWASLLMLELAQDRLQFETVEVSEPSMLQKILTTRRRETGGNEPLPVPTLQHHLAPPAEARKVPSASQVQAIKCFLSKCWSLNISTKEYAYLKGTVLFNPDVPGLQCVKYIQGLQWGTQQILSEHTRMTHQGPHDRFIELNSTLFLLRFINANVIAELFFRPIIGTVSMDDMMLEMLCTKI
Numbers without * were called inactive; x = not tested or not shown.

SMILES	hcDAF-12 act	DAX1 inh-1	ssDAF12 agonist	GAA850 FXN act	hgDAF12 agonist	DAX1 inh-2
O=C(O)CN=C(NS(=O)(=O)c1ccc(Cl)cc1)c1ccccc1	-1	0	0	2	-1	-1
CC(=O)Oc1ccc(C(=O)[C@H]2[C@H]3C(=O)N(c4ccc(C)cc4C)C(=O)[C@H]3[C@@H]3C=CC=NN32)cc1	-1	0	-1	0	1	4.2*
CCOC(=O)c1cccnc1SCc1cc(=O)n2ccccc2n1	4	2	2.1*	4	3	0
COC(=O)C1CN(CCc2ccccc2)CCS(=O)(=O)N1Cc1ccccc1F (stereo unspecified)	-3	-1	-1	x	0	x
Cc1[nH]n(-c2ccccc2)c(=O)c1N=Nc1ccccc1	6.0*	1	1	3	8	1
c1ccc(-n2ncc3c(NCCN4CCCCC4)ncnc32)cc1	0	0	-1	0	3	1
COc1ccc(OCc2cc(C(=O)NC(C)Cc3cccnc3)no2)c(Cl)c1 (stereo unspecified)	-2	-1	-1	0	1	-1
ClC(CCN1CCN(Cc2ccccc2)CC1)c1ccccc1 (stereo unspecified)	-1	0	-1	0	-2	5.7*
Cc1c(C(=O)NCc2ccccc2)sc(=O)n1Cc1ccccc1F	-3	-1	-2	1	2	x
CC1CC(NC(=O)c2c(O)nc3sccn3c2=O)CC(C)(C)C1 (stereo unspecified)	-2	2	0	2	4	6.4*
COc1ccc(-c2nc(=S)c3ccc4ccccc4c3[nH]2)cc1	6.4*	1	1.0*	0	1	0
CC(=O)c1ccc(NC(=O)Nc2cccnc2)cc1	1	4.1*	0	3	5	0
CN(C)N=Nc1ccc(-c2cn(Cc3ccccc3)cn2)cc1	2	1	1.0*	4	10	2
O=[N+]([O-])c1nccn1CC(O)CO (stereo unspecified)	0	1	0	x	5	x
O=C(Nc1nc2ccc(F)cc2s1)Oc1ccccc1	6.5*	0	0	4	2	0
CCN(Cc1ccncc1)C(=O)C(CO)c1ccccc1 (stereo unspecified)	-3	1	-1	0	11*	-1
Cc1cc(C)c2[nH]c(O)c(N=Nc3ccc(C(=O)O)cc3)c2c1	2	0	0	2	2	-1
CC1CCCC(C)N1CCCNC(=O)c1ccc2nc(N3CCOCC3)sc2c1 (stereo unspecified)	-2	0	-1	0	0	1
NS(=O)(=O)c1ccc(NC(=O)COC(=O)/C=C/c2ccc([N+](=O)[O-])cc2)cc1	0	0	3.0*	1	-1	-1
O=C(c1cccc(COc2ccc(Cl)cc2Cl)c1)N1CCN(c2ccccn2)CC1	3	3	1	4	11*	-2
Cc1ccc(S(=O)(=O)NNC(=O)c2cccnc2)cc1	0	1	0	0	0	1
COc1ccc(Cn2cc(COC(=O)Nc3ccc(F)cc3)nn2)cc1	-2	0	-1	x	1	x
O=C(Nc1nc2ccc(Cl)cc2s1)c1ccc(Br)o1	0	1	-1	0	6	1
CC(NCC1(N2CCOCC2)CCCCC1)C(=O)Nc1ccc(Cl)cc1Cl (stereo unspecified)	1	0	-1	-1	-2	0
CCOC(=O)c1cc2c(=O)c3ccccc3oc2nc1C	3	1	-1	2	11*	2
SMILES	hcDAF-12 act	DAX1 inh-1	ssDAF12 agonist	GAA850 FXN act	hgDAF12 agonist	DAX1 inh-2
CCCC#Cc1ccc(CC[C@H]2O[C@H]3CC[C@H](CO)O[C@H]3C[C@H]2NC(=O)CN2CCOCC2)cc1	-4	-1	-2	x	-5	x
COC(=O)[C@]12C[C@H](CC(=O)N3CCC(c4ccccc4)CC3)C(=O)N(Cc3cccc4ccccc34)C1=C[C@H](COCc1ccccc1)O[C@@H]2C	-4	-2	-2	x	0	x
O=C(Nc1ccc(C(=O)N2CCCCC2)cc1)[C@H]1O[C@@H](n2ccc(=O)[nH]c2=O)[C@H](O)[C@@H]1O	1	3.7*	-1	x	1	x
Cc1nc(NC(=O)c2ccc(Cl)cc2)nc2cc3c(cc12)OCO3	3	0	-1	3	-4	-1
N#CCC[C@H]1CC[C@]2(CCCN(C(=O)c3ccccc3)C2)O1	1	0	-1	x	4	x
CC(=O)C(Sc1nn(C)c(=S)s1)C(=O)Nc1ccccc1 (stereo unspecified)	2	2	1.0*	5	6	1
CCCCNc1c(-c2ccc(SC3CCCCC3)cc2)nc2ccccn12	4	4.0*	0	5	12*	5.1*
c1cncc(-c2nc(-c3cccs3)cs2)c1	6.2*	0	-1	0	8	1
Nc1ccc(-c2nc3ccc(N)cc3[nH]2)cc1	-1	1	-2	-2	-2	-1
CCCN1CCN(CCCNC(=O)Cn2cc3c(n2)CCCC3)CC1	1	1	-1	0	3	1
O=C(Nc1ccc2c(c1)OCO2)C1CCCCC1	-1	4.0*	-1	1	3	0
COC1=C[C@H](C(=O)NCCNC(C)=O)[C@@]2(C)Cc3ccccc3[C@H]2CC1=O	-2	0	-1	x	-4	x
NC(=O)NCCC1=CCCCC1	-2	1	-1	-1	-1	-1
CCOC(=O)C1=C(C)NC(=O)CC1c1cc(OC)c(OC)cc1Br (stereo unspecified)	-1	-1	-1	2	-2	1
CS(=O)(=O)Nc1ccc(-c2cnc3cccnn23)cc1	1	-1	-1	-7	12*	x
CC(C)c1cccc(-c2csc(C(O)c3cccc(Cl)c3)n2)c1 (stereo unspecified)	-2	-1	-1	-1	-1	x
CCOC1=C2CN(S(=O)(=O)c3ccc(C)cc3)[C@H](c3ccccc3)C[C@H]2[C@H]2C(=O)N(c3ccccc3)C(=O)[C@H]2C1	0	4.0*	-1	x	-1	x
O=C(CCc1nc2ccccc2c(=O)[nH]1)NCc1ccco1	1	1	-1	0	-4	5.4*
